This note sets out measurements from PubChem BioAssay (EPA / NIEHS).

A word on the AC50: it is the concentration giving half of the maximal activity seen.

Assay [1] is described as follows: ATG_CRE_CIS: Attagene CIS-FACTORIAL HepG2 Assay for human cAMP Responsive Element (CRE) binding protein 3 (AID 2282926). The settings on record: HepG2 CRE cis-reporter, Attagene multiplexed mRNA; actives raise or lower the signal. In short, it runs like this: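 Cells carrying cis-regulated reporter constructs respond through their own endogenous factors. After 24 h treatment, RNA is reverse-transcribed, amplified, labelled and sized by capillary electrophoresis; up- and down-regulation are both scored against vehicle.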

Assay [2] has as its target CCAAT/enhancer-binding protein beta (Homo sapiens) (UniProt P17676). The assay can be described thus: ATG_C_EBP_CIS: Attagene CIS-FACTORIAL HepG2 Assay for human CCAAT/Enhancer Binding Protein (C/EBP) beta (AID 2282927). The settings on record: HepG2 Attagene cis-factorial transcription factor reporter; actives raise or lower the signal. In short, it runs like this:
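Chemical-treated HepG2 cells (24 h) bearing cis-regulated reporter constructs were processed for total RNA, then reverse transcription, PCR amplification, fluorescent primer extension and fragment analysis; gain- and loss-of-signal were fitted against DMSO.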

The nature of assay [3]: ATG_CMV_CIS: Attagene CIS-FACTORIAL HepG2 Assay for human CMV (Internal Marker) (AID 2282928).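 Also: endpoint acts as a background internal control marker rather than a target.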 The settings on record: HepG2 CMV promoter reporter, transcription factor profiling; actives raise or lower the signal. In a few lines: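 Bidirectional fits against DMSO are applied to reporter mRNA, read by RT-PCR with capillary electrophoresis, from HepG2 cells exposed 24 h. The endpoint serves as an internal CMV background marker within the cis-factorial reporter panel.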

The nature of assay [4]: ATG_DR4_LXR_CIS: Attagene CIS-FACTORIAL HepG2 Assay for human Liver X Receptor (LXR), DR4 submotif (AID 2282929). To be noted: HepG2 Attagene DR4 cis-reporter, mRNA transcription; actives raise or lower the signal. In a few lines: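 After transient transfection with multiplexed cis-promoter reporter units, HepG2 cells received test chemicals for 24 h. Reporter mRNA induction, detected by fluorescence after RT-PCR and capillary electrophoresis, was scored relative to DMSO.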

For assay [5], the target named is Aryl hydrocarbon receptor (Homo sapiens) (UniProt P35869). Description: ATG_Ahr_CIS: Attagene CIS-FACTORIAL HepG2 Assay for human Aryl Hydrocarbon Receptor (Ahr) (AID 2282930). To be noted: HepG2 AhR cis-factorial reporter transcription; actives raise or lower the signal. In short, it runs like this:
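Following 24 h of chemical dosing, transfected HepG2 liver cells with cis-driven reporter units were lysed for RNA; reporter mRNA was quantified via RT-PCR and capillary electrophoresis, and responses fitted bidirectionally from DMSO.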

Assay [6] can be described thus: ATG_AP_1_CIS: Attagene CIS-FACTORIAL HepG2 Assay for human Activator Protein 1 (AP-1) (AID 2282931). The settings on record: HepG2 Attagene cis-factorial AP-1 reporter mRNA; actives raise or lower the signal. In short, it runs like this: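 After 24 h incubation with test chemical, RNA from transfected HepG2 cells was reverse-transcribed, amplified, fluorescently labelled and digested before capillary electrophoresis. Reporters were driven by cis-regulatory promoters; activity fitted bidirectionally versus DMSO.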

A short description of assay [7]: ATG_AP_2_CIS: Attagene CIS-FACTORIAL HepG2 Assay for human Activator Protein 2 (AP-2) (AID 2282932). The settings on record: HepG2 AP-2 cis-reporter, Attagene transcription factor profiling; actives raise or lower the signal. In short, it runs like this:
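Cells (HepG2) transfected with promoter-driven reporter constructs, treated 24 h. Total RNA reverse-transcribed, reporter cDNA PCR-amplified, FAM-labelled by primer extension, digested, resolved by capillary electrophoresis. Activity fitted both directions versus DMSO.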

Assay [8] in a line: ATG_BRE_CIS: Attagene CIS-FACTORIAL HepG2 Assay for human Bone Morphogenetic Protein (BMP) Response Element (BRE) (AID 2282933). The settings on record: HepG2 BMP response element reporter, Attagene transcription factor profiling; actives raise or lower the signal. In a few lines:
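Read-out: reporter mRNA induction quantified by RT-PCR and capillary electrophoresis after 24 h chemical exposure of transfected HepG2 cells. Endogenous factor activity on the BMP response element; gain or loss fitted against DMSO baseline.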

Assay [9] addresses Retinoic acid receptor alpha (Homo sapiens) (UniProt P10276). The assay can be described thus: ATG_DR5_RAR_CIS: Attagene CIS-FACTORIAL HepG2 Assay for human Retinoic Acid Receptor Alpha (RARE), DR5 submotif (AID 2282934). The settings on record: HepG2 Attagene cis-factorial RARE DR5 reporter, mRNA; actives raise or lower the signal. In a few lines:
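Transfected HepG2 reporter cells are exposed to chemicals for 24 h. Then RNA is extracted and the DR5 element reporter transcript is measured by RT-PCR and capillary electrophoresis, with bidirectional curve fitting relative to DMSO.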

Assay [10] concerns the target Transcription factor E2F1 (Homo sapiens) (UniProt Q01094). Description: ATG_E2F_CIS: Attagene CIS-FACTORIAL HepG2 Assay for human E2F Transcription Factor 1 (AID 2282935). To be noted: HepG2 Attagene cis-reporter, E2F reporter RNA transcripts; actives raise or lower the signal. In a few lines: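 First, HepG2 cells were transfected with reporter transcription units. Next, they were dosed for 24 h. Then RNA was isolated, converted to cDNA, PCR-amplified, FAM-labeled, HpaI-digested and analyzed by capillary electrophoresis.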

Each structure is given as a SMILES string. The source made the active and inactive calls. The calls were made as follows: active = hit-call score of the fitted dose curve at least 0.9, where 1 is the maximum; inactive = score below 0.9.

Aryl hydrocarbon receptor (Homo sapiens), sequence (P35869 whole entry, looked up): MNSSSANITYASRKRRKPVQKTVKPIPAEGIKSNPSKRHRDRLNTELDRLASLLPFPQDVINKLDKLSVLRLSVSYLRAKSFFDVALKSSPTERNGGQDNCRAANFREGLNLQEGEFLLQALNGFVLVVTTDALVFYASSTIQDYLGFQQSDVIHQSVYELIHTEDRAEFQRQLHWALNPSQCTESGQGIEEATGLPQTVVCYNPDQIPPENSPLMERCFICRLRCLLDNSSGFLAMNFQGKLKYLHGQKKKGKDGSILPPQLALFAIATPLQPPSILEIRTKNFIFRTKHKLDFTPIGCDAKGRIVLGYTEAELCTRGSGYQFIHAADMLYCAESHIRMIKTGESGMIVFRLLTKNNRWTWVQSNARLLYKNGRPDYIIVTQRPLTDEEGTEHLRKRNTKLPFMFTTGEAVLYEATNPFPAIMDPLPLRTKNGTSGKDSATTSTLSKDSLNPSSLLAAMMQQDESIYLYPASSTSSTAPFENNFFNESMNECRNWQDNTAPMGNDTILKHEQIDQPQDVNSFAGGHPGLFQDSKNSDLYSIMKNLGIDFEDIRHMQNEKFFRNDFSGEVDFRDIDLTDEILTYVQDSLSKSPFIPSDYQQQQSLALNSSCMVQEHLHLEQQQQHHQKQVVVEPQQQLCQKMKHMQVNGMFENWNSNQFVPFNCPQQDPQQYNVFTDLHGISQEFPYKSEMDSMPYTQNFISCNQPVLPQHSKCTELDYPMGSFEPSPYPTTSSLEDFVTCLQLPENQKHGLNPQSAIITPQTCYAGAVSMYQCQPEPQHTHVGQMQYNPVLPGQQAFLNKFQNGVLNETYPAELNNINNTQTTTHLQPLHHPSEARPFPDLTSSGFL
Retinoic acid receptor alpha (Homo sapiens), sequence (P10276 whole entry, looked up): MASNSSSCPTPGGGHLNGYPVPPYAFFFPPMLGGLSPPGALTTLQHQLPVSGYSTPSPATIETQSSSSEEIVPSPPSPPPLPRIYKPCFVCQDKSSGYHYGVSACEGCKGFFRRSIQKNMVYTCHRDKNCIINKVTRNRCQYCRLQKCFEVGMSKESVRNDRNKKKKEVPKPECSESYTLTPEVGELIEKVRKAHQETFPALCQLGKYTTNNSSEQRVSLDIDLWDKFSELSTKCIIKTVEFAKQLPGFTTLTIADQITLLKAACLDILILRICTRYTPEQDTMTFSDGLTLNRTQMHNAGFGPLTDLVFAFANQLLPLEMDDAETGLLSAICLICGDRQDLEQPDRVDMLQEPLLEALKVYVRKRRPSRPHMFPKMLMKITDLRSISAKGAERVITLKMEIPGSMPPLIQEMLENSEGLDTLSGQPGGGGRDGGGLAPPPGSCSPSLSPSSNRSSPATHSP
CCAAT/enhancer-binding protein beta (Homo sapiens), sequence (P17676 whole entry, looked up, the tested form may be a part): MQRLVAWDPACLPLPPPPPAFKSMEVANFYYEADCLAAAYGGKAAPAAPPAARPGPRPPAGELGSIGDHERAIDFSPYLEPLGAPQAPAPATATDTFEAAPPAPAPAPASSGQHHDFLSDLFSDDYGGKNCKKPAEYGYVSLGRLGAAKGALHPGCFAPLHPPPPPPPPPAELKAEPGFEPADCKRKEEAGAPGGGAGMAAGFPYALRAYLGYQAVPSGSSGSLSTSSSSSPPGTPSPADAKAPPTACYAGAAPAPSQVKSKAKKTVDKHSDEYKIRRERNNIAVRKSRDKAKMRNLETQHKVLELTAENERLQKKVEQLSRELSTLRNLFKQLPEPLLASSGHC
Transcription factor E2F1 (Homo sapiens), sequence (Q01094 whole entry, looked up): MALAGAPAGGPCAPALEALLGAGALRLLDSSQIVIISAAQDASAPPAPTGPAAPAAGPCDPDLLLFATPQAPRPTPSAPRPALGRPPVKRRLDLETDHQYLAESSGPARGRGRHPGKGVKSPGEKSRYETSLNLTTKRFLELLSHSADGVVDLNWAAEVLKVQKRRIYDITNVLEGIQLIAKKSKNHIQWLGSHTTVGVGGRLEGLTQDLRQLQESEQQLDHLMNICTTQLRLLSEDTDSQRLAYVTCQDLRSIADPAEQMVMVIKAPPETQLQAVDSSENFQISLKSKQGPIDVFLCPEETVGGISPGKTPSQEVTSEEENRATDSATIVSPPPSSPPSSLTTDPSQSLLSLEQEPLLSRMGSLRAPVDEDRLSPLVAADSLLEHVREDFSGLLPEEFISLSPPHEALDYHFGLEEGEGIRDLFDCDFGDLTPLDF

As for `O=c1oc(=O)c2cc3c(=O)oc(=O)c3cc12`, the result in assay [1], in [2], in [3], in assay [4], in assay [5] and in assay [6] was inactive. Further, the compound was classed as inactive in [7], in [8], in assay [9] and in [10].

As to `Clc1ccc2c(c1)C(N1CCNCC1)=Nc1ccccc1O2`, the outcome in assay [1], in assay [3], in assay [4], in assay [6], in assay [7] and in [8] was inactive. The call in assay [10] was inactive. For the same compound, the AC50 in assay [2] was 51 µM (active); in [5] it was 41.1 µM (active).

`CC[C@]12CCCN3CCc4c(n(c5ccccc45)[C@@](O)(C(=O)OC)C1)[C@@H]32`: the outcome in assay [1], in [2], in assay [3], in assay [4], in assay [5] and in assay [6] was inactive. Moreover, the outcome in [7], in assay [8], in assay [9] and in [10] was inactive.

Take `CCN(CC)CCOC(=O)c1ccc(N)cc1`: the call in assay [1], in assay [2], in [3], in [4], in assay [5] and in assay [6] was inactive. Further, the compound was called inactive in assay [7], in assay [8], in [9] and in assay [10].

On to `CCCCNC(=O)NS(=O)(=O)c1ccc(N)cc1`, for which the call in assay [1], in assay [2], in [3], in assay [4], in [5] and in [6] was inactive. Also, the compound was called inactive in assay [7], in assay [8], in assay [9] and in [10].

With `O=S(=O)(O)c1cccc2c(S(=O)(=O)O)cccc12`, the outcome in assay [1], in assay [2], in assay [3], in [4], in [5] and in [6] was inactive. The result in [7], in assay [8], in assay [9] and in assay [10] was inactive.

Regarding `CCCCCCCCCCCCOCCO`, the compound was classed as inactive in assay [1], in [2], in assay [8], in assay [9] and in [10]. The AC50 in assay [3] was 33.4 µM (active); in [4] it was 51.7 µM (active); in assay [5] it was 33.4 µM (active); in assay [6] it was 50.2 µM (active); in [7] it was 57.4 µM (active).

In the case of `C=CCOc1nc(OCC=C)nc(OCC=C)n1`, the compound was called inactive in assay [1], in assay [2], in assay [4], in assay [5], in assay [6] and in assay [7]. Further, the result in assay [8] and in assay [10] was inactive. Moreover, the AC50 in assay [3] was 42.9 µM (active).

On to `CCCC[n+]1ccccc1`, for which the compound was classed as inactive in [1], in [2], in [3], in [4], in assay [5] and in assay [6]. The result in [7], in assay [8], in assay [9] and in assay [10] was inactive.

As to `CC(C)Oc1ccccc1O`, the outcome in assay [1], in [2], in assay [3], in [4], in assay [6] and in assay [7] was inactive. Further, the call in [8] and in assay [10] was inactive. Besides, in assay [5], the AC50 is 47.8 µM (active).

For the compound `CCN(CC)c1ccc(C(=C2C=CC(=[N+](CC)CC)C=C2)c2ccc(S(=O)(=O)O)cc2S(=O)(=O)[O-])cc1`, the result in [1], in assay [2], in assay [3], in assay [4], in [5] and in [6] was inactive. In addition, the compound was called inactive in assay [7], in assay [8], in assay [9] and in assay [10].

`CC(CN1c2ccccc2Sc2ccccc21)N(C)C` (centres undefined): the compound was called inactive in assay [1], in [2], in assay [3], in [5], in assay [6] and in assay [8]. The compound was called inactive in assay [9]. The AC50 is 33.4 µM (active) in assay [4], 40.6 µM (active) in assay [7] and 33.4 µM (active) in assay [10].

In the case of `CC1(C)C(=O)N(Br)C(=O)N1Cl`, the compound was classed as inactive in assay [1], in assay [2], in [3], in [4], in assay [5] and in [6]. Moreover, the compound was classed as inactive in assay [7], in assay [8], in assay [9] and in assay [10].

Regarding `Cc1ccc2sc3cccc(C)c3c2c1`, the outcome in assay [1], in assay [2], in assay [3], in [4], in assay [5] and in assay [6] was inactive. The compound was classed as inactive in assay [7], in assay [8] and in assay [10].

Turning to `C[C@H]1C[C@@H]2[C@H]([C@@H](O)C[C@@]3(C)[C@H]2CC[C@]3(O)C(=O)CO)[C@@]2(C)C=CC(=O)C=C12`, the outcome in assay [1], in assay [2], in [3], in assay [4], in [5] and in assay [6] was inactive. In addition, the compound was called inactive in assay [7], in assay [8] and in assay [10].

With `CCCC1CCC(=O)O1` (centres undefined), the compound was classed as inactive in [1], in [2], in assay [3], in [4], in assay [6] and in assay [7]. Also, the compound was classed as inactive in [8] and in assay [10]. For the same compound, the AC50 in assay [5] was 10.2 µM (active).

In the case of `COc1c(Cl)c(Cl)c(Cl)c(Cl)c1Cl`, the compound was called inactive in [1], in assay [2], in assay [4], in assay [5], in assay [6] and in [7]. Further, the compound was called inactive in [8] and in assay [10]. Also, in assay [3], the AC50 was 27.7 µM (active).

In the case of `CC1=CCC(O)(C(C)C)CC1` (centres undefined), the outcome in [1], in [2], in assay [3], in assay [4], in assay [5] and in assay [6] was inactive. Also, the call in assay [7], in [8] and in [10] was inactive.

In the case of `C=C(C)C(=O)NCCCN(C)C`, the call in [1], in [2], in assay [3], in [4], in assay [5] and in assay [6] was inactive. The outcome in assay [7], in assay [8] and in [10] was inactive.

In the case of `C=C(C)C1CCC(C)CC1O` (centres undefined), the call in assay [1], in assay [2], in assay [3], in assay [4], in assay [5] and in [6] was inactive. Further, the outcome in [7], in [8] and in assay [10] was inactive.

Turning to `CCCCCCCCCCCCSC`, the result in assay [1], in [2], in assay [4], in assay [5], in [6] and in assay [7] was inactive. The call in [8] and in assay [10] was inactive. Moreover, the AC50 in [3] is 100 µM (active).

Consider `O=C(OCc1ccccc1)C(=O)OCc1ccccc1`, for which the compound was called inactive in assay [1], in [2], in [3], in [4], in assay [5] and in assay [6]. Moreover, the compound was classed as inactive in [7], in assay [8] and in assay [10].

Turning to `CCC(O)CO` (centres undefined), the outcome in assay [1], in [2], in assay [3], in assay [4], in assay [5] and in [6] was inactive. Also, the call in [7], in assay [8] and in [10] was inactive.

With `CC(C)=CCC[C@](C)(O)[C@@H]1CC=C(C)CC1`, the call in assay [1], in assay [2], in assay [4], in assay [5], in assay [6] and in [7] was inactive. Besides, the compound was classed as inactive in [8] and in assay [10]. Also, in assay [3], the AC50 is 49.5 µM (active).

With `CC(=O)Nc1ccc(C)cc1C`, the compound was classed as inactive in assay [1], in assay [2], in [3], in assay [4], in assay [5] and in assay [6]. For the same compound, the call in assay [7], in assay [8] and in assay [10] was inactive.

For the compound `CC(=O)/C=C/C1=C(C)CCCC1(C)C`, the result in assay [1], in assay [2], in [3], in assay [4], in assay [5] and in assay [6] was inactive. The result in [7], in assay [8] and in assay [10] was inactive.
